# Bioassay records as filed in PubChem.
# GDH-TPI counter-1 = inhibits GDH-TPI coupling enzymes, artifact for Mtb FBA screen | GDH-TPI coupled enzyme counterscreen, NADH absorbance | inhibition, % at 4.8 µM | AID 588335 | actives 1.2% (n = 360,000); in the data active = inhibition above about 30%;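 also: 0% = DMSO wells and 100% = wells lacking the enzyme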
# Mtb UGM inh = inhibitors of M. tuberculosis UDP-galactopyranose mutase; P9WIQ1; purified UGM, fluorescence polarization probe displacement; inhibition, % at 10 µM; actives 0.06% (n = 320,000); in the data active = inhibition above about 10%, passing the limit was not always enough
# Target sequence (P9WIQ1 whole entry, looked up): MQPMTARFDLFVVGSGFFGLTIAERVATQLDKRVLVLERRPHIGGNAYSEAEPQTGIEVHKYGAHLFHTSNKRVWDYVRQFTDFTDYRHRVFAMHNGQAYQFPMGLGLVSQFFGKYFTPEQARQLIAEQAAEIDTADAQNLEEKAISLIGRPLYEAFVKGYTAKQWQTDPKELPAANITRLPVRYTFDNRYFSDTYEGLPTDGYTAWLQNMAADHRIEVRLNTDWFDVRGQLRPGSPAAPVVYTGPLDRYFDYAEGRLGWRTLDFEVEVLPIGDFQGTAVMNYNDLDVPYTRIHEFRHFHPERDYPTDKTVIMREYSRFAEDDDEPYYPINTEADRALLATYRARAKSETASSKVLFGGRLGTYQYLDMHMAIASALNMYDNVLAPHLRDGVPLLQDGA
# FBA Mtb inh = inhibits M. tuberculosis FBA enzyme; P9WQA3; purified M. tuberculosis FBA, fluorescence read-out; inhibition, % at 1 µM; actives 2.3% (n = 360,000);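 also: 0% = vehicle and 100% = reference inhibitor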
# Rv3671c inh = inhibits the M. tuberculosis serine protease Rv3671c; inhibition, % at 5.96 µM; actives 0.048% (n = 320,000); AID 2606; in the data active = inhibition above about 38%;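 also: extracellular domain of Rv3671c used as enzyme; 0% = enzyme with DMSO and 100% = no enzyme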
# Mtb FBA confirm = Mtb FBA inhibition, confirmed; inhibition, % at 1 µM; purified M. tuberculosis FBA, fluorescence read-out; actives 78% (n = 5,600); shares compounds with FBA Mtb inh;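 also: 0% = vehicle wells and 100% = reference inhibitor wells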
# GDH-TPI counter-2 = inhibits GDH-TPI coupling enzymes, flagging Mtb FBA hits; inhibition, % at 1 µM; shares compounds with FBA Mtb inh; GDH-TPI coupled enzyme counterscreen, fluorescence; actives 81% (n = 5,600); in the data active = inhibition above about 10%
# GDH-TPI DR = inhibits GDH-TPI coupling enzymes in dose response | shares compounds with FBA Mtb inh | GDH-TPI coupled enzyme assay, fluorescence, artifact counterscreen | IC50, µM | actives 79% (n = 170) | AID 652145; call rule not given here
# An asterisk follows results filed as active; . = not tested or not shown; + = active, no number. Most compounds without a hit are left out; they make up all but 3.5% or so of the library. Rule as the data show it, unless noted: active = inhibition above about 27%; inactive = the rest.
SMILES,GDH-TPI counter-1,Mtb UGM inh,FBA Mtb inh,Rv3671c inh,Mtb FBA confirm,GDH-TPI counter-2,others
CC(=O)CSc1nc(-c2ccccc2)c(-c2ccccc2)o1,4,1,50*,2,61*,44*,
O=C(NC1CCCCC1)N(CCN1CCOCC1)Cc1cc2cc3c(cc2[nH]c1=O)OCCO3,18,-1,31*,5,98*,79*,
CCN(CC)CC(=O)Nc1c2c(nc3ccccc13)N(C)CC2,12,0,48*,-3,.,+,
Cc1nnc(SCC(=O)NC(C)(C)C)n1NCc1ccc(N(C)C)cc1,9,-2,44*,5,60*,54*,
COCCN(C(=O)CSc1nnc(-c2ccccc2F)o1)c1c(N)n(Cc2ccccc2)c(=O)[nH]c1=O,-3,.,-1,.,.,.,
COc1ccc(-c2oc3ccc(N4CCOCC4)cc3c2/C=C/c2ccc(OC)c(OC)c2)cc1,40*,1,36*,-2,+,176*,
CCNc1nc(OC)nc(SCC(=O)Nc2ccccc2)n1,-12,-2,-4,0,.,.,
O=c1c(-c2ccc(Br)cc2)coc2c(CN3CCCCC3)c(O)ccc12,2,.,31*,.,7,-3,
CCOC(=O)Cn1c(=O)oc2cc(S(=O)(=O)N3CCN(C(=O)c4ccco4)CC3)ccc21,-9,1,5,-1,.,.,
O=C(O)Cn1c(-c2ccccn2)nc2ccccc21,11,-1,56*,1,-4,-8,
COc1ccc2c(c1)C=Cc1ccccc1O2,.,2,.,-7,.,.,
COCCNC(=O)c1cc2c(=O)n3cccc(C)c3nc2n1C,9,0,19,-3,.,.,
COC(=O)C1=CN(c2ccc(F)cc2)C=C(C(=O)OC)C1c1ccc(O)cc1,9,5,71*,1,96*,82*,
OC[C@@H]1[C@@H](c2ccc(Cl)cc2)C(c2cccc(Cl)c2)=NN1c1ccccc1,-4,.,63*,.,158*,102*,
CCOC(=O)[C@H]1[C@H]2COc3ccc(OC)cc3[C@@H]2N2C(=O)CN(C)C(=O)[C@@]12C,12,2,0,-1,.,.,
CCCN1C(=O)c2ccccc2NC1c1ccc(OC)c(CSc2ccccn2)c1 (stereo unspecified),5,-1,56*,-10,140*,105*,
CC(C)c1ccc(NC(=O)C2(C)Cc3c(-c4cccc(C(F)(F)F)c4)ccnc3O2)cc1 (stereo unspecified),0,.,-2,.,.,.,
CCC(C)[C@H](NC(=O)OC(C)(C)C)C(=O)N/N=C/c1ccc2cc(OC)ccc2n1 (stereo partly specified),18,2,33*,-4,+,181*,
O=P(c1ccccc1)(c1ccccc1)c1nc(-c2ccccc2)oc1N1CCOCC1,1,5,2,8,.,.,
CCOCCNC(=O)c1ccc2c3c(cccc13)CC2,1,-2,81*,1,47*,36*,
Cc1c(SCCO)c(=O)[nH]c2cc3c(cc12)OCO3,17,-1,35*,5,127*,120*,
Nc1c(S(=O)(=O)c2cccs2)c2nc3ccccc3nc2n1Cc1ccccc1,18,2,54*,-18,0,-3,
CN1CCN(CCCNC(=O)c2cn(C3CCCCC3)c(=O)c3c2c2ccccc2n3C)CC1,11,2,31*,-2,37*,41*,
COc1ccc(/C=N/NC(=O)c2nc(-c3ccccc3)cc(-c3ccccc3)n2)cc1OC,12,-2,-1,4,.,.,
CC1CCN(C(=O)COC(=O)c2ccccc2NCCO)CC1,14,.,92*,.,131*,112*,
SMILES,GDH-TPI counter-1,Mtb UGM inh,FBA Mtb inh,Rv3671c inh,Mtb FBA confirm,GDH-TPI counter-2,others
CCn1c2ccccc2c2cc(/C=N/n3c(C)nnc3C)ccc21,26,0,40*,-3,62*,48*,
COC(=O)COc1cc(C)cc2oc(=O)c(CC(=O)OC)c(C)c12,9,-2,93*,-9,84*,66*,
O=C(c1ccc(N2CCN(C(=O)c3ccccc3Br)CC2)cc1)c1cccc(F)c1,18,-1,3,0,.,.,
Cc1ccc(-c2nc(C(=O)NCCCN3CCOCC3)cc3c2[nH]c2ccccc23)cc1,-4,1,17,-23,.,.,
Cc1nc(-c2cccc3ccccc23)ccc1C(=O)O,8,0,41*,2,75*,67*,
CCn1cc(C(=O)O)c(=O)c2cc(F)c(N3CCN(C(=S)NC(=O)c4cccc(F)c4)CC3)cc21,14,1,0,9,.,.,
O=C1CCN(CCc2ccccc2)CCN1CCSc1ccccc1,-7,0,0,4,.,.,
COc1ccc(-c2cc(NC=O)c3ncc(-c4cccc(OC)c4)n3c2)cc1,7,.,0,.,.,.,
Cc1ccc(/C=N/NC(=O)c2nnn(-c3nonc3N)c2-c2cccs2)cc1,27,0,7,-8,.,.,
Cc1ccc(-c2cc(N)n3nc(-c4ccc(C)cc4)cc3n2)cc1,9,-1,27,3,.,.,
COc1ccc(Nc2nc3ccc(C)cc3cc2C#N)c(OC)c1,13,1,6,-33,.,.,
O=S1(=O)CCN2C=C(Br)C=C(Br)C2=N1,30,2,29*,0,133*,105*,
CCOC(=O)Nc1nnc(Cc2ccc(Cl)c(Cl)c2)s1,-4,1,103*,-1,63*,47*,
COC(=O)c1cc(=O)c2cccc(OC)c2[nH]1,16,-4,43*,8,+,+,
Cc1cc2nc(-c3ccccc3)cc(=O)n2[nH]1,-10,0,47*,-5,+,+,
Cc1ccc(-n2nc3ccc(N)cc3n2)cc1C,12,-1,27*,-26,15,10,GDH-TPI DR=1.5*
Cc1ccccc1OC(C)C(=O)NCCCN1CCOCC1 (stereo unspecified),2,-1,-1,-10,.,.,
O=S(=O)(c1cccs1)N1CN(CC2CCCO2)c2nc3ccccc3nc21 (stereo unspecified),21,-4,51*,-2,70*,58*,
CCc1cc(=O)oc2cc(C)cc(OCC(=O)N3CCC(C(=O)O)(c4ccccc4)CC3)c12,14,0,88*,-4,7,-7,
CNc1ncnc2c1ncn2[C@H]1CN(Cc2ccc3c(c2)OCO3)C[C@@H](CO)O1,8,.,-1,.,.,.,
Cc1ccc2[nH]c3c(=O)n(N)c(C)nc3c2c1,14,0,41*,-30,39*,27*,
Cc1ccccc1NC(=O)Cc1nc(COC(=O)c2ccc(O)cc2O)cs1,-1,3,0,-2,.,.,
